The list is not random: actives were taken first. Their share in the collection is about 0.9%.
HIV TAR-Tat – TAR RNA-Tat peptide displacers, HIV-1, primary screen, biochemical, FRET, FAM/TAMRA-labeled Tat. z-score (test concentration not listed). AID 1259389, 2018. HIV-1 TAR RNA, Tat peptide displacement FRET; hits give high values. 100,000 compounds, 0.6% hits; active = z-score of 3 or more in at least 2 runs
CDC25B CDK2 inh – primary biochemical HTRF screen for blockers of M-phase inducer phosphatase 2 binding to CDK2/cyclin A. P30305+P24941. HTRF CDC25B-CDK2/CyclinA binding, anti-His/anti-Flag; hits give high values. z-score (test concentration not listed). 94,000 compounds, 0.72% hits. AID 1259370, 2018; in the data active = z-score above about 3.2
Numbers without * were called inactive.

Results for O=c1c2c(nc3cc(-c4ccccc4)[nH]n13)CCCC2 ?
CDC25B CDK2 inh: 1

What do the screens show for `O=C1c2ccccc2-c2onc3c(N4CCCCC4)cc(NCCN4CCCC4)c1c23`?
HIV TAR-Tat: 0.1; CDC25B CDK2 inh: -0.44

How did Nc1ccc(-c2nc3cc(N)c(Cl)cc3[nH]2)cc1 do in these assays?
HIV TAR-Tat: 5.51*; CDC25B CDK2 inh: -6.2

What do the screens show for `COc1ccc2c(=O)c(-c3cc4c(cc3OC)OCO4)coc2c1`?
HIV TAR-Tat: 20*

How did CCOC(=O)c1c(NC(=O)c2nn(-c3ccc(OC)cc3)ccc2=O)sc2c1CCCC2 do in these assays?
HIV TAR-Tat: 1.16; CDC25B CDK2 inh: -0.65

Results for O=c1[nH]c2ccc(NCc3ccc(-c4ccccc4F)o3)cc2[nH]1 ?
HIV TAR-Tat: -1.22; CDC25B CDK2 inh: 4.65*

What do the screens show for `Cc1cc(C)n(-c2cc(Nc3ccc(F)cc3)ncn2)n1`?
HIV TAR-Tat: -0.72

Results for O=C(Nc1nnc(SCc2cc(=O)n3ccsc3n2)s1)c1ccccc1F ?
HIV TAR-Tat: 1.51

What do the screens show for `COc1cccc(NC(=O)Nc2sc3nc4n(c(=O)c3c2C)CCC(C)CC4)c1` (centres undefined)?
HIV TAR-Tat: 0.79; CDC25B CDK2 inh: -3.04

What do the screens show for `COc1cccc(C2CC(=O)N3CN(Cc4ccccc4)CSC3=C2C#N)c1` (centres undefined)?
HIV TAR-Tat: -0.29; CDC25B CDK2 inh: 5.25*

How did NC(=O)CSC1=Nc2ccccc2C2=NC(CCC(=O)NCc3cccs3)C(=O)N12 (centres undefined) do in these assays?
CDC25B CDK2 inh: -0.55

What do the screens show for `Cc1cc(C)n2c(SCc3ccc(C(=O)c4ccccc4)cc3)nnc2n1`?
HIV TAR-Tat: 1.51; CDC25B CDK2 inh: 8.33*

Results for Cc1c(C(=O)O)sc2ncnc(NCCC(C)C)c12 ?
HIV TAR-Tat: 10.1*

How did COc1ccc(Nc2cc(N3CCN(C)CC3)c3noc4c3c2C(=O)c2ccccc2-4)cc1 do in these assays?
HIV TAR-Tat: 0.88; CDC25B CDK2 inh: 7.54*

What do the screens show for `COC(=O)c1ccc2c(=O)n(C3CCCC3)c(=S)[nH]c2c1`?
CDC25B CDK2 inh: -0.91

Results for N=C1C(c2nc3ccccc3[nH]2)=C(O)CN1c1ccc(S(N)(=O)=O)cc1 ?
HIV TAR-Tat: 4.42*; CDC25B CDK2 inh: -2.02

What do the screens show for `CCOC(=O)c1c(C)oc2nc(C)nc(N3CCCC(C)C3)c12` (centres undefined)?
HIV TAR-Tat: 0.13

What do the screens show for `C=C1c2c(Cl)ccc(O)c2C(O)=C2C(=O)[C@]3(O)C(O)=C(C(N)=O)C(=O)[C@@H](N(C)C)[C@@H]3[C@@H](O)[C@H]12`?
HIV TAR-Tat: 19.7*

How did N#CC1=C2SCN(Cc3ccco3)CN2C(=O)CC1c1ccc(OCc2ccccc2)cc1 (centres undefined) do in these assays?
HIV TAR-Tat: 0.22; CDC25B CDK2 inh: -1.75

What do the screens show for `O=C(Nc1ccc2c(c1)OCCO2)c1noc2c1CCCC2`?
HIV TAR-Tat: 0.68

How did CCS(=O)(=O)N1CC=C(c2c(C)n(CC(=O)N3CCCC3)c3ccccc23)CC1 do in these assays?
HIV TAR-Tat: -5.38; CDC25B CDK2 inh: -0.9

Results for COc1ccccc1C1C(C(=O)OC2CCCCC2)=C(C)NC2=C1C(=O)CCC2 (centres undefined) ?
HIV TAR-Tat: 0.27; CDC25B CDK2 inh: 0.33

Results for CCOCCCNc1nc2c(S(=O)(=O)c3ccccc3)nnn2c2ccccc12 ?
HIV TAR-Tat: 11.2*; CDC25B CDK2 inh: -0.96

How did Cc1ccc(Cl)cc1N1CC(O)=C(c2nc3ccccc3s2)C1=N do in these assays?
HIV TAR-Tat: 1.69; CDC25B CDK2 inh: 0.4

How did CCc1ccccc1Nc1nc(-c2sc(C)nc2C)cs1 do in these assays?
HIV TAR-Tat: 1.22; CDC25B CDK2 inh: 0.33

What do the screens show for `Cc1ccc(-c2cnnc(-n3nc(C)c4c3NC(=O)CC4c3ccc(C(=O)O)cc3)n2)cc1` (centres undefined)?
HIV TAR-Tat: 0.9; CDC25B CDK2 inh: -0.92

Results for CC(C)=CC[C@@H](O)C1=CC(=O)c2c(O)ccc(O)c2C1=O ?
HIV TAR-Tat: 34.2*

How did O=C(O)CCCC(=O)Nc1cccc2cccnc12 do in these assays?
HIV TAR-Tat: 1.35; CDC25B CDK2 inh: -0.19

What do the screens show for `O=C(Nc1ccc(S(=O)(=O)Nc2ncccn2)cc1)c1nn(-c2ccccc2)ccc1=O`?
HIV TAR-Tat: 0.19; CDC25B CDK2 inh: -1.15

What do the screens show for `Clc1ccc(OCCn2c(/C=C/c3ccco3)nc3ccccc32)cc1`?
HIV TAR-Tat: -5.79; CDC25B CDK2 inh: 0.11

How did O=C(O)c1cc(Nc2nc(-c3cccnc3)cs2)ccc1O do in these assays?
HIV TAR-Tat: 4.39*; CDC25B CDK2 inh: -5.72

How did CN(C)c1ccc(CNc2n[nH]c(-c3ccco3)n2)cc1 do in these assays?
HIV TAR-Tat: 3.08; CDC25B CDK2 inh: 14.9*

How did Nc1ccc(C(=O)O)c(O)c1 (tested in a mixture with another compound) do in these assays?
HIV TAR-Tat: 16.1*

How did COc1ccc(OCC(=O)N2CCN(c3nc4cc(Br)ccc4n4cccc34)CC2)cc1 do in these assays?
HIV TAR-Tat: -0.17; CDC25B CDK2 inh: -2.49

Results for O=C(O)CCCNc1cc(N2CCC(=O)CC2)c2noc3c2c1C(=O)c1ccccc1-3 ?
HIV TAR-Tat: 26.8*; CDC25B CDK2 inh: 14.1*

What do the screens show for `Cc1ccc(-c2nc(SCC(=O)Nc3ccc(C)c(C)c3)n3[nH]c(=O)cc3n2)cc1`?
HIV TAR-Tat: 19.1*

How did Cc1ccc(C)c(S(=O)(=O)Nc2ccc3oc(C)c(C(=O)O)c3c2)c1 do in these assays?
HIV TAR-Tat: 14.3*; CDC25B CDK2 inh: 0.27

How did CC(=O)CSc1nc2sc3c(c2c(=O)n1-c1ccccc1)CCC3 do in these assays?
CDC25B CDK2 inh: 1.24

Results for CC(=O)c1cccc(OC(=O)c2cc(-c3ccc(C)c(C)c3)nc3ccccc23)c1 ?
CDC25B CDK2 inh: -7

How did Oc1ccc(Cl)cc1C=Nc1ccc2cn[nH]c2c1 do in these assays?
CDC25B CDK2 inh: 9.07*

How did COc1ccc2[nH]c(C)c(CN(C)C3CCN(C)CC3)c(=O)c2c1 do in these assays?
CDC25B CDK2 inh: -1.98

What do the screens show for `COc1ccc(C2CC(=O)N3CN(c4ccc(OC)cc4OC)CSC3=C2C#N)c(OC)c1` (centres undefined)?
HIV TAR-Tat: -1.69; CDC25B CDK2 inh: 5.66

Results for COc1ccc(C2CC(=O)N3CN(C)CSC3=C2C#N)c(OC)c1 (centres undefined) ?
HIV TAR-Tat: -1.32; CDC25B CDK2 inh: 5.17*

Results for COc1cccc(-c2cc3nc(-c4ccccc4)cc(=O)n3[nH]2)c1 ?
CDC25B CDK2 inh: -1.26

Results for CC1(C)CC[C@]2(C(=O)O)CC[C@]3(C)C(=CC[C@@H]4[C@@]5(C)CC[C@H](O)C(C)(C)[C@@H]5CC[C@]43C)[C@@H]2C1 ?
HIV TAR-Tat: 3.44

What do the screens show for `COc1cc(C2SCCS2)cc(Br)c1OC(=O)NC(=O)c1c(F)cccc1F`?
CDC25B CDK2 inh: -2.05

How did CC(=O)NCCNC(=O)c1ccc(NC2=NC3CS(=O)(=O)CC3S2)cc1 (centres undefined) do in these assays?
HIV TAR-Tat: 11.2*

How did Cc1ccc(C2Nc3ccccc3NC3=C2C(=O)CC(c2cccs2)C3)cc1 (centres undefined) do in these assays?
HIV TAR-Tat: 3.53; CDC25B CDK2 inh: -0.78

From PubChem BioAssay
